This is part of a sample that, as a whole, favours compounds with a hit. Of some 79,000 tested, about 15% had one in any assay. The source made the active and inactive calls. Rule as the data show it: active = growth inhibition above about 70%; inactive = the rest.
Legend:
[1] = NCI Yeast Anticancer Drug Screen. Data for the rad52 strain (AID 147);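 also: 0% = growth of vehicle-treated control cultures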; conditions: S. cerevisiae rad52 mutant growth inhibition, active compounds read high
Summary of the method: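 Here a repair-compromised yeast strain receives each compound; its growth is then quantified and normalised to vehicle-only controls.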

[2] = NCI Yeast Anticancer Drug Screen. Data for the wt1 strain (AID 149);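 also: 0% = growth of vehicle-treated wt1 cultures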; conditions: S. cerevisiae wt1 strain (SPY 50644) growth inhibition, active compounds read high
Summary of the method: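 wt1 yeast, compound-treated; % growth inhibition vs vehicle control.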

[3] = NCI Yeast Anticancer Drug Screen. Data for the rad50EPP+ strain (AID 151);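 also: 0% = growth of vehicle-treated control cultures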; conditions: S. cerevisiae rad50 mutant strain, active compounds read high
Summary of the method: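 Read-out is yeast growth inhibition relative to vehicle; cells used were the rad50EPP+ strain.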

[4] = NCI Yeast Anticancer Drug Screen. Data for the rad50 strain (AID 155);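 also: 0% = growth of vehicle-only cultures of the same strain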; conditions: S. cerevisiae rad50 strain growth inhibition, active compounds read high
Summary of the method: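 Genetically altered yeast (DNA repair pathway); compound treatment; growth inhibition vs vehicle ctrl.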

[5] = NCI Yeast Anticancer Drug Screen. Data for the mec2-1 strain (AID 157); conditions: S. cerevisiae mec2-1 strain, active compounds read high
Summary of the method: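 Using mec2-1 yeast: add compound, measure growth, express inhibition versus vehicle-treated cultures.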

[6] = NCI Yeast Anticancer Drug Screen. Data for the rad14 strain (AID 159);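 also: 0% = growth of vehicle-treated control cultures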; conditions: S. cerevisiae rad14 strain growth inhibition, active compounds read high
Summary of the method: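 Test compounds were applied to a repair-deficient yeast strain. Its growth was then compared with that of cultures given vehicle alone, and inhibition was expressed relative to those controls.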

[7] = NCI Yeast Anticancer Drug Screen. Data for the sgs1 mgt1 strain (AID 161);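 also: 0% = growth of cultures given vehicle only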; conditions: S. cerevisiae sgs1 mgt1 strain, active compounds read high
Summary of the method: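 This yeast growth screen uses a strain with defined DNA-repair lesions; compound-treated growth is compared with vehicle-treated growth.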

[8] = NCI Yeast Anticancer Drug Screen. Data for the CLN2oe strain (AID 163);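 also: 0% = growth of vehicle-only control cultures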; conditions: S. cerevisiae CLN2oe strain, active compounds read high
Summary of the method: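 Whole-cell yeast growth assay. A strain engineered for altered cell-cycle control received compound, and inhibition relative to vehicle-treated cultures was recorded.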

[9] = NCI Yeast Anticancer Drug Screen. Data for the cln2 rad14 strain (AID 165);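 also: 0% = growth equal to vehicle treated cultures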; conditions: S. cerevisiae cln2 rad14 strain, active compounds read high
Summary of the method: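 Yeast strain cln2 rad14, bearing defects in cell cycle control and DNA repair, serves as the test system; values reflect growth inhibition compared with vehicle.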

[10] = NCI Yeast Anticancer Drug Screen. Data for the bub3 strain (AID 167); conditions: S. cerevisiae bub3 mutant strain, active compounds read high
Summary of the method: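 Yeast carrying a defined mutation is treated with each compound, and growth is compared with that of vehicle-exposed cells to give inhibition.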

[11] = NCI Yeast Anticancer Drug Screen. Data for the wt2 strain (AID 169);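 also: 0% = growth of vehicle-treated yeast cultures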; conditions: S. cerevisiae wt2 strain growth inhibition, active compounds read high
Summary of the method: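 Treated yeast vs. vehicle-treated yeast: growth inhibition determined.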

[12] = NCI Yeast Anticancer Drug Screen. Data for the mlh1 strain (AID 171);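 also: 0% = growth of vehicle-treated control cultures of the same strain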; conditions: S. cerevisiae mlh1 strain growth inhibition, active compounds read high
Summary of the method: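 A yeast strain with a defined genetic lesion serves as the test organism. Cultures receive compound or vehicle, and growth is measured.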

[13] = NCI Yeast Anticancer Drug Screen. Data for the sgs1 strain (AID 173);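 also: 0% = growth of vehicle-only control cultures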; conditions: S. cerevisiae sgs1 mutant, active compounds read high
Summary of the method: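 A genetically defined yeast mutant is incubated with the test compound, and its growth is compared to that of the same strain given vehicle.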

[14] = NCI Yeast Anticancer Drug Screen. Data for the mlh1 rad18 strain (AID 175); conditions: S. cerevisiae mlh1 rad18 strain growth inhibition, active compounds read high
Summary of the method: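 Steps: expose repair-defective yeast to compound; measure growth; express inhibition against vehicle-treated controls.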

[15] = NCI Yeast Anticancer Drug Screen. Data for the rad18 strain (AID 177); conditions: S. cerevisiae rad18 mutant growth inhibition, active compounds read high
Summary of the method: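 Measured value is growth inhibition of a yeast strain bearing a DNA repair alteration, referenced to vehicle-treated cells.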

[16] = at 5.0 µM (retest, dose inferred, filed as 0.5)
[17] = at 50.0 µM (retest, dose inferred, filed as 5.0)

Measured: growth inhibition

COc1ccc(N=Nc2ccc3oc(=O)c(C(=O)Nc4ccccc4)cc3c2)cc1
inactive: [1]; at 1.2 µM -19% | [1]; at 3.7 µM -2% | [2]; at 1.2 µM -4% | [2]; at 3.7 µM 2% | [2]; at 11.0 µM 67% | [3]; at 1.2 µM 6% | [3]; at 3.7 µM 45% | [4]; at 1.2 µM -2% | [4]; at 3.7 µM 7% | [4]; [16] 0% | [5]; at 1.2 µM -18% | [5]; at 3.7 µM 12% | [5]; [16] -12% | [6]; at 1.2 µM 4% | [6]; at 3.7 µM 25% | [7]; [16] 12% | [7]; [17] 48% | [8]; at 1.2 µM -12% | [8]; at 3.7 µM -10% | [8]; at 11.0 µM 48% | [9]; [16] -19% | [10]; at 1.2 µM -11% | [10]; at 3.7 µM 3% | [10]; [16] 29% | [11]; at 1.2 µM 1% | [11]; at 3.7 µM 14% | [12]; at 1.2 µM 25% | [12]; at 3.7 µM 31% | [13]; at 1.2 µM -9% | [13]; at 3.7 µM 18% | [14]; [16] 39% | [15]; at 1.2 µM -7% | [15]; at 3.7 µM 5%
active: [1]; at 11.0 µM 85% | [1]; at 33.0 µM 96% | [1]; at 100.0 µM 95% | [2]; at 33.0 µM 96% | [2]; at 100.0 µM 94% | [3]; at 11.0 µM 83% | [3]; at 33.0 µM 94% | [3]; at 100.0 µM 95% | [4]; at 11.0 µM 89% | [4]; at 33.0 µM 96% | [4]; [17] 95% | [4]; at 50.0 µM 87.7% | [4]; at 100.0 µM 96% | [5]; at 11.0 µM 82% | [5]; at 33.0 µM 97% | [5]; [17] 97% | [5]; at 50.0 µM 91.3% | [5]; at 100.0 µM 95% | [6]; at 11.0 µM 96% | [6]; at 33.0 µM 97% | [6]; at 100.0 µM 97% | [7]; at 50.0 µM 87.2% | [8]; at 33.0 µM 95% | [8]; at 100.0 µM 92% | [9]; [17] 95% | [9]; at 50.0 µM 85.3% | [10]; at 11.0 µM 71% | [10]; at 33.0 µM 96% | [10]; [17] 96% | [10]; at 50.0 µM 90.5% | [10]; at 100.0 µM 95% | [11]; at 11.0 µM 81% | [11]; at 33.0 µM 96% | [11]; at 100.0 µM 96% | [12]; at 11.0 µM 92% | [12]; at 33.0 µM 96% | [12]; at 100.0 µM 91% | [13]; at 11.0 µM 93% | [13]; at 33.0 µM 97% | [13]; at 100.0 µM 96% | [14]; [17] 95% | [14]; at 50.0 µM 85.7% | [15]; at 11.0 µM 84% | [15]; at 33.0 µM 95% | [15]; at 100.0 µM 96%

O=C1CSC(=S)N1Cc1ccc(Cl)cc1Cl
active: [1]; at 11.0 µM 98% | [1]; at 33.0 µM 99% | [1]; at 100.0 µM 98% | [2]; at 11.0 µM 99% | [2]; at 33.0 µM 99% | [2]; at 100.0 µM 97% | [3]; at 3.7 µM 72% | [3]; at 11.0 µM 97% | [3]; at 33.0 µM 99% | [3]; at 100.0 µM 98% | [4]; at 11.0 µM 99% | [4]; at 33.0 µM 99% | [4]; [17] 98% | [4]; at 50.0 µM 99.1% | [4]; at 100.0 µM 98% | [5]; at 11.0 µM 93% | [5]; at 33.0 µM 99% | [5]; [17] 99% | [5]; at 50.0 µM 99.3% | [5]; at 100.0 µM 99% | [6]; at 11.0 µM 99% | [6]; at 33.0 µM 100% | [6]; at 100.0 µM 99% | [7]; [17] 99% | [7]; at 50.0 µM 99.4% | [8]; at 11.0 µM 96% | [8]; at 33.0 µM 99% | [8]; at 100.0 µM 98% | [9]; [17] 99% | [9]; at 50.0 µM 98.8% | [10]; at 11.0 µM 99% | [10]; at 33.0 µM 99% | [10]; [17] 98% | [10]; at 50.0 µM 99.3% | [10]; at 100.0 µM 99% | [11]; at 11.0 µM 100% | [11]; at 33.0 µM 100% | [11]; at 100.0 µM 99% | [12]; at 11.0 µM 99% | [12]; at 33.0 µM 99% | [12]; at 100.0 µM 99% | [13]; at 11.0 µM 99% | [13]; at 33.0 µM 99% | [13]; at 100.0 µM 99% | [14]; [17] 98% | [14]; at 50.0 µM 97% | [15]; at 11.0 µM 99% | [15]; at 33.0 µM 99% | [15]; at 100.0 µM 98%
inactive: [1]; at 1.2 µM -4% | [1]; at 3.7 µM 8% | [2]; at 1.2 µM 1% | [2]; at 3.7 µM 24% | [3]; at 1.2 µM 12% | [4]; at 1.2 µM -6% | [4]; at 3.7 µM 26% | [4]; [16] 29% | [5]; at 1.2 µM 1% | [5]; at 3.7 µM -1% | [5]; [16] 10% | [6]; at 1.2 µM 3% | [6]; at 3.7 µM 20% | [7]; [16] 41% | [8]; at 1.2 µM -10% | [8]; at 3.7 µM -11% | [9]; [16] 0% | [10]; at 1.2 µM -9% | [10]; at 3.7 µM 15% | [10]; [16] 14% | [11]; at 1.2 µM 12% | [11]; at 3.7 µM 55% | [12]; at 1.2 µM -13% | [12]; at 3.7 µM 8% | [13]; at 1.2 µM 2% | [13]; at 3.7 µM 33% | [14]; [16] 66% | [15]; at 1.2 µM -6% | [15]; at 3.7 µM 27%

Source: PubChem BioAssay (NCI)
